Bioassay records (PubChem BioAssay)
TRHR agonist-1 = activates the human TRH receptor; P34981; TRHR cells, calcium flux fluo-8, FDSS agonist mode; activation, % at 2 µM; 360,000 tested, 0.18% active; AID 493084; in the data active means activation above about 30%
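Agonist-mode FDSS calcium read (Ex 480/Em 530, 1 s cycles) in 1536-well TRHR cells with fluo-8 dye, after 10-cycle baseline and 23 nL compound addition; TRH at EC20 (10 nM final) added afterwards for the enhancer phase.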
D1 potentiator = potentiators of human D1 dopamine receptor | HEK293 TREx D1 cells, calcium flux, dopamine EC20 potentiation | potentiation, % at 10 µM | 360,000 tested, 0.036% active; in the data active means potentiation above about 30%
Target sequence (P21728 whole entry, looked up): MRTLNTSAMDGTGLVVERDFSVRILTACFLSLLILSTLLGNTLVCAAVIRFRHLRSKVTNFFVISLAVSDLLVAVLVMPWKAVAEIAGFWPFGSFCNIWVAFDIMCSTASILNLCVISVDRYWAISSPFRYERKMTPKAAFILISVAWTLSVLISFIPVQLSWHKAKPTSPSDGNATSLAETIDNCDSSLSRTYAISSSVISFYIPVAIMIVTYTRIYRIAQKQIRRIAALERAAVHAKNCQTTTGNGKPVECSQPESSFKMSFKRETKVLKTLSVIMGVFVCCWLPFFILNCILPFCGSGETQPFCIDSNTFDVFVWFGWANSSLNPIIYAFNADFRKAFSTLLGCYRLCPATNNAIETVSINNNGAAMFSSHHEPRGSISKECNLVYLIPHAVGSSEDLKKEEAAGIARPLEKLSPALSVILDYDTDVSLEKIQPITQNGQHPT
D1 ag = human D1 receptor agonism | P21728 | HEK293 T-REx D1 cells, calcium flux, agonist mode | activation, % at 2 µM | 360,000 tested, 1% active; in the data active means activation above about 30%
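Agonism was scored from calcium flux recorded over 180 s (1 read/s) after pintool compound addition, following a 10-cycle baseline. Cells were inducible force-coupled HEK293 TREx D1, plated overnight at 30 C and loaded with no-wash calcium dye.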
TRHR enhancer-1 = allosterically enhances the human TRH receptor. enhancement, % at 2 µM. AID 493056. 360,000 tested, 0.66% active. P34981. TRHR cells, fluo-8 calcium fluorescence, EC20 TRH enhancement; in the data active means enhancement above about 30%
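Enhancer read-out: after compound pinning and an initial kinetic agonist-mode read, an EC20 of TRH (10 nM final) was injected and fluo-8 calcium signal (Ex 480/Em 530) followed at 1 s/cycle for 100 cycles in TRHR-expressing cells.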
D1 antag = blocks dopamine activation of the human D1 receptor; P21728; HEK293 TREx D1 cells, calcium flux, dopamine EC80; hits give low values; activity change, negative = inhibition, % at 10 µM; 360,000 tested, 3.2% active; AID 504652; in the data active means activity change below about -30%
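After overnight tetracycline induction at 30 C, force-coupled D1 HEK293 cells took up a no-wash calcium dye at room temperature. Compounds were added and monitored 180 s, and the response to EC80 dopamine was then recorded.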
TRHR enhancer-2 = confirmation of human TRH receptor allosteric enhancers | TRH receptor cell assay, enhancer confirmation qHTS | 970 tested, under 10 active | activity change, negative = inhibition, % at 46.1 µM | AID 493076 | shares compounds with TRHR enhancer-1;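 further: compound effect scored on response to added TRH at EC20 of 10 nM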
TRHR agonist-2 = confirmation of human TRH receptor agonists; shares compounds with TRHR enhancer-1; TRHR-expressing cells, agonist activation read-out; Potency, µM (titrated, usually from 46.1 µM), most hits filed as activators; 970 tested, 8% active; further: nearly all actives have a fitted effect of over 75% in size
Numbers stand for hits; i = inactive; ? = inconclusive; nt = no result shown. Compounds with a hit are over-represented: about 4.6% of the library has one in this group of screens. Unless noted, the call rests on the fitted dose curve; in most records, active means well fitted curve in the direction sought with a large enough effect; inconclusive means small, poorly fitted or top-dose-only effect, or another doubt; inactive means no such curve, though single readings can be large; an effect the other way counts as inactive or inconclusive.

SMILES	TRHR agonist-1	D1 potentiator	D1 ag	TRHR enhancer-1	D1 antag	TRHR enhancer-2	TRHR agonist-2
NC(=O)[C@@H]1CCCN1Cc1nc(Cc2cccc(C(F)(F)F)c2)no1	i	i	i	i	i	nt	nt
COc1cc2ncnc(NCc3ccco3)c2cc1OC	i	i	i	75	i	i	i
CCCCCNC(=O)c1ccc2c(c1)nc(C)n2-c1cccc(C)c1	i	i	i	i	i	nt	nt
COc1ccc(/C=N/n2c(-c3ccccc3)n[nH]c2=S)cc1	i	i	i	49	i	i	i
CCCn1c2ccccc2c2nnc(SC(CC)C(=O)Nc3sc4c(c3C#N)CCCC4)nc21 (stereo unspecified)	i	i	i	i	nt	i	i
Cc1ccc(OCC(=O)c2cc(C)n(C)c2C)c([N+](=O)[O-])n1	i	i	i	44	i	i	i
COc1cc(C(=O)Nc2ccc(C(=O)NCC3CCCO3)cc2)cc(OC)c1OC (stereo unspecified)	i	i	i	i	i	nt	nt
Cc1[nH]c(=S)c(C#N)c(C)c1CC(=O)c1ccc(Br)cc1	i	i	i	i	i	nt	nt
CCOC(=O)c1ccc(CN(Cc2ccc(C)cc2)S(=O)(=O)c2ccc(NC(C)=O)cc2)cc1	i	i	i	i	i	nt	nt
Cn1nc(C(=O)NCc2ccc(F)cc2)cc1C(=O)NCc1ccc(F)cc1	i	i	i	46	i	i	i
C/C(CC(=O)Nc1cccc(C(F)(F)F)c1)=N\NC(=O)Cc1ccccc1	i	i	i	58	i	i	i
O=C(O)C1CC=CCC1C(=O)NCCCN1CCCC1=O (stereo unspecified)	i	i	i	45	i	i	i
Cc1ccccc1NC(=O)Nc1ccc2c(c1)OCO2	i	i	i	i	i	nt	nt
COc1cccc(OCc2cc(=O)n3cc(C)sc3n2)c1	i	i	i	i	i	nt	nt
Cc1cccc(C)c1NC(=S)N1CCC(c2ccccc2)C1 (stereo unspecified)	i	i	i	49	i	i	i
Cc1ccc(C(=O)N/N=C/c2cccc(OC(=O)/C=C/c3ccco3)c2)cn1	i	i	i	i	i	nt	nt
CCOC(=O)/C=C/c1cc(F)c(S(=O)(=O)N2CCN(S(=O)(=O)c3ccc4c(c3)OCCO4)CC2)cc1F	i	i	i	i	i	nt	nt
Cc1oc(-c2ccccc2)nc1C(=O)OCC(=O)NC(=O)NCC(C)C	i	i	i	49	i	i	i
COC(=O)CN1C(=S)N(c2ccc(OC)cc2)C(=O)/C1=C/c1ccc(OC)cc1	i	i	i	i	i	nt	nt
COc1ccccc1N/C=C/c1onc(C)c1[N+](=O)[O-]	47	i	140	i	i	i	?
COc1ccccc1NC(=O)CC1COc2ccccc2O1 (stereo unspecified)	i	i	i	47	i	i	i
Cc1cc(C)c(NC(=O)CSc2nc(=O)n(Cc3ccncc3)c3c2CCC3)c(C)c1	i	i	i	i	nt	nt	nt
Cc1cccc(NC(=O)CSc2cccc3cccnc23)c1	i	i	i	i	i	i	i
Cc1ccc(NC(=O)Cn2nc(C)c3nn(-c4ccc(Cl)cc4)c(C)c3c2=O)cc1F	i	i	i	i	i	nt	nt
CCc1nc2ccccc2n1CCCCOc1cccc(C)c1	i	i	i	i	i	nt	nt
SMILES	TRHR agonist-1	D1 potentiator	D1 ag	TRHR enhancer-1	D1 antag	TRHR enhancer-2	TRHR agonist-2
CCN(CC)C(=O)CSc1nc(-c2ccccc2)cc(-c2ccc(OC)cc2)c1C#N	i	i	i	i	i	nt	nt
Cc1ccc(/C=C/c2nc3ccccc3[nH]2)o1	i	i	i	46	i	?	i
O=C(NCCCN1CCCCC1)C1CCC(CNS(=O)(=O)c2cccc3nsnc23)CC1 (stereo unspecified)	i	i	i	48	i	i	i
COc1ccccc1CNC(=O)c1ccc(OC(F)F)c(OC)c1	i	i	i	51	i	i	i
COc1ccc(CNC(=O)c2ccc(CN3C(=O)C(C)=C(c4ccc(C)cc4)S3(=O)=O)cc2)cc1	i	i	i	i	i	nt	nt
Cc1ccc(NC(=O)[C@@H]2CCC(=O)N2C2OC(=O)c3ccccc32)cc1Cl (stereo partly specified)	i	i	i	68	i	i	i
CCOC(=O)c1cc(CC)sc1NC(=O)COC(=O)c1ccccn1	36	i	i	i	i	i	i
C=CCn1c(=O)n(C(=O)OCC)c2cc(Br)ccc21	i	i	i	66	i	i	i
CCCS(=O)(=O)c1nc(S(=O)(=O)c2ccc(C)cc2)c(N2CCC(C)CC2)s1	i	i	i	i	i	nt	nt
Cc1ccc(C(=O)NC(C)C2CCCO2)o1 (stereo unspecified)	i	i	i	i	i	nt	nt
Cc1cc(C)cc(NC2=CC(c3cccc(F)c3)N(c3cc(C)cc(C)c3)C2=O)c1 (stereo unspecified)	i	i	i	i	i	nt	nt
COc1cc(C(=O)NCCc2sc(-c3cccc(F)c3)nc2C)cc(OC)c1OC	i	i	i	i	i	nt	nt
CN(C)c1ccc(/C=N/NC(=O)Cn2nnc3ccccc32)cc1	i	i	i	i	i	?	i
CC(C)(C)c1ccc(C(=O)NCCOc2ccccc2F)cc1	i	i	i	i	i	nt	nt
CCC(C)(C)NC(=O)C(c1cccn1C)N(C(=O)Cn1nnc2ccccc21)c1ccc(F)cc1 (stereo unspecified)	i	i	i	i	i	i	?
O=C1CC(Cc2ccccc2)C(=O)N1CCc1ccc2c(c1)OCO2 (stereo unspecified)	i	i	i	i	i	nt	nt
Cc1ccc(-c2nnc(Nc3ccc(CC(N)=O)cc3)c3ccccc23)cc1S(N)(=O)=O	i	i	i	52	i	i	i
Cc1nn(C)c(C(=O)NC(=S)Nc2ccccc2Br)c1Cl	75	i	i	i	i	i	13µM
N#C/C(=C/c1ccc(N2CCOCC2)o1)C(=O)NC1CCCCC1	47	i	113	i	i	?	21µM
COC(=O)CCCNC(=O)OCc1ccc([N+](=O)[O-])cc1	i	i	i	67	i	i	i
CCCCn1nnnc1NCc1ccc(OC)c(OC)c1OC	i	i	i	45	i	i	i
COc1cc(/C=C/c2nc3ccccc3s2)cc(OC)c1O	32	i	i	i	i	i	?
CCOC(=O)CSc1nc2c(cnn2-c2ccc(F)cc2)c(=O)[nH]1	i	i	i	i	i	nt	nt
Cc1c(C(=O)Nc2ccc(OC(F)(F)F)cc2)sc2nc3n(c(=O)c12)CCC3	i	i	i	i	i	nt	nt
